# Assay results from PubChem BioAssay (Tox21).
# Results filed as inconclusive are left out. Entries that show only a call come without a potency. Activity calls are given as the source filed them. Calls follow the shape of the dose curve; as a rule, active = well fitted inhibition curve with a large enough effect in the repeat runs; inconclusive = weak or mixed curves, or effect the other way; inactive = no such curve, though single readings can be large or run the other way.
# Molecular target: Nuclear receptor ROR-gamma (Homo sapiens) (UniProt P51449)
# Experiment: qHTS assay to identify small molecule antagonists of the retinoid-related orphan receptor gamma (ROR-gamma) signaling pathway (AID 1159521; also: top concentration of the series differs between compounds; nearly all actives have a fitted effect of over 50% in size)
# Conditions: Tet-on RORgamma CHO cells, RORE-luciferase, 16 h; series mostly up to 92.4 µM
# From the text: U.S. Tox21 Program National Center for Advancing Translational Sciences [NCATS] NIH Chemical Genomics Center [NCGC] U.S. Environmental Protection Agency [EPA] National Institutes of Environmental Health Sciences [NIEHS] National Toxicology Program [NTP] U.S. Food and Drug Administration [FDA] Tox21 Assay Overview: Nuclear steroid hormone receptors are involved in many biological processes including inflammatory responses, cell proliferation, and apoptosis. Environmental factors or compounds disrupting these nuclear receptor pathways and gene expression may promote susceptibility to immunotoxicants and autoimmune diseases. One important group of these expression factors are the retinoid-related orphan receptors. To assess compounds that may interfere with the retinoid-related orphan receptor gamma (ROR-gamma) transcription factor, a cell-based luciferase assay was used. The CHO cell-based assay utilizes a TET-inducible ROR expression factor and ROR response element-LUC reporter gene. Reporter gene activity was induced using Doxycycline Hyclate and measured after 16 hr incubation. Tet-on ROR gamma CHO cells were used to screen against the Tox21 10K compound library for ROR gamma antagonists by quantification of decreased reporter gene activity in terms of decreased luminescence.
# Tox21 Assay Protocol Summary: Tet-on ROR gamma CHO cells were dispensed at 1,000 cells in 4 uL of culture medium per well into white wall/solid bottom 1536-well plates using a Multidrop Combi (Thermo Scientific, Waltham, MA) dispenser. Following incubation at 37 C and 5% CO2 for 4 hr, 23 nL of compounds dissolved in DMSO, positive controls or DMSO only were transferred by a Pintool station (Kalypsys, San Diego, CA) and after 2 hr incubation at 37 C, one ul of 1 uM (final concentration) of Doxycycline Hyclate was added to all the wells by using a Flying Reagent Dispenser (FRD) (Aurora Discovery, San Diego, CA). After 16 hr incubation at 37 C and 5% CO2, 5 uL of ONE-Glo reagent (Promega Corporation, Madison, WI) was added to each assay plate using FRD. After 30 min incubation at room temperature, luminescence was quantified on a ViewLux plate reader (Perkin Elmer, Waltham, MA).
row,SMILES,Potency
1,Cc1ccccc1Cl,inactive
2,CN1Cc2c(N)cccc2C(c2ccccc2)C1 (stereo not given),inactive
3,COC(=O)/C=C\C(=O)OC,inactive
4,C=CC(C)(C)C,inactive
5,N[C@@H](Cc1cc(I)c(Oc2ccc(O)c(I)c2)c(I)c1)C(=O)O,inactive
6,NC(=O)NC(N)=O,inactive
7,C[Si](C)(C)N[Si](C)(C)C,inactive
8,COCN(COC)c1nc(N(COC)COC)nc(N(COC)COC)n1,inactive
9,Nc1cccc(N)n1,inactive
10,OC[C@H]1O[C@@H](Oc2ccc(O)cc2)[C@H](O)[C@@H](O)[C@@H]1O,inactive
11,Cc1ccncc1,inactive
12,CO[Si](CCCNCCN)(OC)OC,inactive
13,CC(=O)c1nccs1,inactive
14,OC1CCCCC1,inactive
15,CC(=O)OC(C)(C)C1CC=C(C)CC1 (stereo not given),inactive
16,COc1ccc([C@@H]2CC(=O)c3c(O)cc(O[C@@H]4O[C@H](CO[C@@H]5O[C@@H](C)[C@H](O)[C@@H](O)[C@H]5O)[C@@H](O)[C@H](O)[C@H]4O)cc3O2)cc1OC,inactive
17,C=C(C)CC(C)(C)C,inactive
18,CCN(CC)CCNC(=O)c1ccc(N)cc1,inactive
19,O=C(O)C1=NN(c2ccc(S(=O)(=O)O)cc2)C(=O)C1,inactive
20,CC(C)(CO)CO,inactive

row,SMILES,Potency
1,Oc1ccc(Cc2ccccc2O)cc1,inactive
2,CCOC(=O)CC(=O)OCC,inactive
3,CC(=O)Nc1ccc(CC(=O)O)cc1,inactive
4,CCc1cccc(CC)c1N,inactive
5,CCCCCCC(=O)O,inactive
6,Clc1cccc(Cl)c1NC1=NCCN1,inactive
7,O=C(NCC1CCCCN1)c1cc(OCC(F)(F)F)ccc1OCC(F)(F)F (stereo not given),inactive
8,CCCCC(CC)COC(=O)c1ccc(C(=O)OCC(CC)CCCC)cc1 (stereo not given),inactive
9,NCCNCCNCCN,inactive
10,OB(O)O,inactive
11,OCc1ccc(Cl)cc1Cl,inactive
12,CN1CCCC1=O,inactive
13,C1CCCNCC1,inactive
14,CS(=O)(=O)c1ccc(Cl)cc1,inactive
15,CCc1cccc(O)c1,inactive
16,O=C1C(N(CO)C(=O)NCO)N(CO)C(=O)N1CO (stereo not given),inactive
17,COc1ccccc1[N+](=O)[O-],inactive
18,CC(C=O)Cc1ccc(C(C)(C)C)cc1 (stereo not given),inactive
19,C=C1C[C@]23C[C@@]1(O)CC[C@H]2[C@@]12C=C[C@H](O)[C@@](C)(C(=O)O1)[C@H]2[C@@H]3C(=O)O,inactive
20,CC1(C)[C@@H](O[C@H]2O[C@H](C(=O)O)[C@@H](O)[C@H](O)[C@H]2O[C@@H]2O[C@H](C(=O)O)[C@@H](O)[C@H](O)[C@H]2O)CC[C@]2(C)[C@H]3C(=O)C=C4[C@@H]5C[C@@](C)(C(=O)O)CC[C@]5(C)CC[C@@]4(C)[C@]3(C)CC[C@@H]12,inactive
